The text below walks through data of PubChem BioAssay (Tox21).

Records with an inconclusive call do not appear. A call without a number means that no potency is given here. Active and inactive are the calls of the source. Calls come from the whole dose curve.

A short description of the experiment: qHTS assay for small molecule agonists of the antioxidant response element (ARE) signaling pathway - cell viability counter screen (AID 743203). Note: nearly all actives have a fitted effect of over 55% in size. Conditions: ARE-bla HepG2 viability, CellTiter-Glo luminescence, 16 h; series mostly up to 73.3 µM. The text has this: National Center for Advancing Translational Sciences [NCATS]
NIH Chemical Genomics Center [NCGC]
U.S. Environmental Protection Agency [EPA]
National Institutes of Environmental Health Sciences [NIEHS]
National Toxicology Program [NTP]
U.S. Food and Drug Administration [FDA]
Oxidative stress has been implicated in the pathogenesis of a variety of diseases ranging from cancer to neurodegeneration. The antioxidant response element (ARE) signaling pathway plays an important role in the amelioration of oxidative stress. The CellSensor ARE-bla HepG2 cell line (Invitrogen) can be used for analyzing the Nrf2/antioxidant response signaling pathway. Nrf2 (NF-E2-related factor 2) and Nrf1 are transcription factors that bind to AREs and activate these genes. The CellSensor ARE-bla Hep G2 cell line contains a beta-lactamase reporter gene under control of the Antioxidant Response Element (ARE) stably integrated into HepG2 cells. The activation of the report gene under culture conditions can be detected by fluorescence intensity. This cell line has been used to screen the Tox21 10K compound library to identify agonists that induce oxidative stress. The cytotoxicity of the Tox21 compound library against the ARE-bla cell line was tested in parallel by measuring the cell viability using CellTiter-Glo assay (Promega, Madison, WI) in the same wells.
Tox21 Assay Protocol Summary:
ARE-bla HepG2 cells were dispensed at 2,000 cells/5 ul/well in 1536-well white wall/solid bottom plates using a Multidrop Combi (ThermoFisher Scientific, Waltham, MA) dispenser. After the assay plates were incubated at 37C/5% CO2 for 5 hrs, 23 nL of compounds dissolved in DMSO, positive controls or DMSO only was transferred to the assay plate by a pintool work station (Kalypsys, San Diego, CA). The plates were incubated at 37C/5% CO2 for 16 hrs, followed by addition of 4 ul/well of CellTiter-Glo reagent into the assay plates using a Flying Reagent Dispenser (Aurora Discovery, San Diego, CA). After 30 min incubation at room temperature, the luminescence intensity in the assay plates was measured using a ViewLux (PerkinElmer, Shelton, CT) plate reader.
`C=C(C)C(=O)OCCCCCCCC(C)C`: the Potency entry was “inactive”.

Turning to `O=c1cc(CO)occ1O`, the Potency entry is “inactive”.

Take `CCCN(CCC)CCc1cccc2c1CC(=O)N2`: the Potency result is “inactive”.

On to `CC(NC(CCc1ccccc1)C(=O)O)C(=O)N1C(=O)N(C)CC1C(=O)O` (stereo not given), for which the Potency entry was “inactive”.

`CC(=O)OC/C=C(\C)CC/C=C(\C)CCC=C(C)C`: the Potency entry was “inactive”.

As for `N=C(N)c1ccc2cc(OC(=O)c3ccc(N=C(N)N)cc3)ccc2c1`, the Potency result was “inactive”.

With `CCC(C)C1CCCCC1=O` (stereo not given), the Potency result is “inactive”.

Regarding `NCCc1cnc[nH]1`, the Potency result is “inactive”.

Take `CCCCCCOC(=O)CCCCC(=O)OCCCCCC`: the Potency result was “inactive”.

Regarding `O=C(O)COc1nn(Cc2ccccc2)c2ccccc12`, the Potency result is “inactive”.

With `CCc1nccnc1CC`, the Potency entry is “inactive”.

On to `CC(=O)CC(C)C`, for which the Potency result was “inactive”.

Regarding `CCN1CCC[C@H]1CNC(=O)c1cc(S(N)(=O)=O)ccc1OC`, the Potency entry is “inactive”.

In the case of `C=CCCCCCCCCC=O`, the Potency result was “inactive”.

Turning to `CCOC(=O)Nc1ccc(NCc2ccc(F)cc2)nc1N`, the Potency entry was “inactive”.

Turning to `CCN(Cc1ccncc1)C(=O)C(CO)c1ccccc1` (stereo not given), the Potency entry is “inactive”.

Regarding `CCCCCCCCS(=O)(=O)Cl`, the Potency entry is “inactive”.

Consider `CC(=O)N(CC(O)CO)c1c(I)c(C(=O)NCCO)c(I)c(C(=O)NCC(O)CO)c1I` (stereo not given), for which the Potency entry was “inactive”.

Consider `C1CN(CCOCCN2CCOCC2)CCO1`, for which the Potency entry is “inactive”.

As to `Cc1sccc1Br`, the Potency result is “inactive”.

Consider `CC(=O)OCC(=O)[C@@]1(O)CCC2C3CCC4=CC(=O)CC[C@]4(C)C3[C@@H](O)C[C@@]21C` (stereo not given in full), for which the Potency result is “inactive”.

As for `Cn1cc(S(C)=O)c(=O)c2ccc(F)cc21` (stereo not given), the Potency result is “inactive”.

On to `CCN(CC)CCNC(=O)c1cc(S(C)(=O)=O)ccc1OC`, for which the Potency entry is “inactive”.

On to `COC(=O)CC(C)=O`, for which the Potency result is “inactive”.

For `N[C@H]1CN(c2c(F)cc3c(=O)c(C(=O)O)cn(C4C[C@H]4F)c3c2Cl)CC12CC2` (stereo not given in full), the Potency entry was “inactive”.

For the molecule `CCS(=O)(=O)c1ccc(OC)c(C(=O)OC)c1`, the Potency result was “inactive”.

Turning to `NS(=O)(=O)c1cc(C(=O)O)cc(N2CCCC2)c1Oc1ccccc1`, the Potency entry was “inactive”.

In the case of `CCCCCCCCCCCCN(CCCCCCCCCCCC)CCCCCCCCCCCC`, the Potency result is “inactive”.

As for `CCCCCCCCCCCC`, the Potency entry was “inactive”.

With `Cc1cc2c(cc1S(N)(=O)=O)S(=O)(=O)CCC2`, the Potency entry is “inactive”.

Regarding `CC1=CC(C)C(C=O)CC1` (stereo not given), the Potency entry was “inactive”.

Regarding `O=C(O)CCCc1ccccc1`, the Potency entry is “inactive”.

Regarding `CCO/C([O-])=N/c1c[n+](N2CCOCC2)no1`, the Potency result was “inactive”.

Take `CCN(CC)CCOCCOC(=O)C1(c2ccccc2)CCCC1`: the Potency entry was “inactive”.

With `CCOC(=O)[C@H](CCc1ccccc1)N[C@@H](C)C(=O)N1[C@H](C(=O)O)C[C@@H]2CCC[C@@H]21`, the Potency result is “inactive”.

For the molecule `CCCCCCCCCCCCCC=O`, the viability change, negative = cytotoxic is 1.02% [at 8.36 µM] (inactive).

As to `CN(C(=O)c1c(O)c2ccccc2n(C)c1=O)c1ccccc1`, the Potency entry was “inactive”.

As for `Cc1[nH]c(=O)c(C#N)cc1-c1ccc2nccn2c1`, the Potency entry was “inactive”.

As to `CCO[Si](CCC1CCC2OC2C1)(OCC)OCC` (stereo not given), the Potency result is “inactive”.

For `NC(=O)c1ccc(N)cc1`, the Potency result was “inactive”.
